Screening results from PubChem BioAssay.
KCNQ2 enhance – potentiators of rat KCNQ2 potassium channel | B-score at 10 µM | Potassium voltage-gated channel subfamily KQT member 2 (Rattus norvegicus), O88943 | AID 2239, 2010 | 310,000 compounds, 0.54% hits | CHO-K1 KCNQ2, FluxOR thallium flux fluorescence; hits give high values;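 active = fluorescence ratio B-score at least 3 SD of library B-scores, with initial fluorescence B-score within 3 of them, cut at about 5.3 in these data; same plate scores as AID 2156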;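 note: B-score of peak minus minimum over baseline fluorescence ratio after K+ and Tl+ stimulus; positive B-score means potentiation of KCNQ2 with more thallium influx and brighter signal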
Target sequence (O88943 whole entry, looked up): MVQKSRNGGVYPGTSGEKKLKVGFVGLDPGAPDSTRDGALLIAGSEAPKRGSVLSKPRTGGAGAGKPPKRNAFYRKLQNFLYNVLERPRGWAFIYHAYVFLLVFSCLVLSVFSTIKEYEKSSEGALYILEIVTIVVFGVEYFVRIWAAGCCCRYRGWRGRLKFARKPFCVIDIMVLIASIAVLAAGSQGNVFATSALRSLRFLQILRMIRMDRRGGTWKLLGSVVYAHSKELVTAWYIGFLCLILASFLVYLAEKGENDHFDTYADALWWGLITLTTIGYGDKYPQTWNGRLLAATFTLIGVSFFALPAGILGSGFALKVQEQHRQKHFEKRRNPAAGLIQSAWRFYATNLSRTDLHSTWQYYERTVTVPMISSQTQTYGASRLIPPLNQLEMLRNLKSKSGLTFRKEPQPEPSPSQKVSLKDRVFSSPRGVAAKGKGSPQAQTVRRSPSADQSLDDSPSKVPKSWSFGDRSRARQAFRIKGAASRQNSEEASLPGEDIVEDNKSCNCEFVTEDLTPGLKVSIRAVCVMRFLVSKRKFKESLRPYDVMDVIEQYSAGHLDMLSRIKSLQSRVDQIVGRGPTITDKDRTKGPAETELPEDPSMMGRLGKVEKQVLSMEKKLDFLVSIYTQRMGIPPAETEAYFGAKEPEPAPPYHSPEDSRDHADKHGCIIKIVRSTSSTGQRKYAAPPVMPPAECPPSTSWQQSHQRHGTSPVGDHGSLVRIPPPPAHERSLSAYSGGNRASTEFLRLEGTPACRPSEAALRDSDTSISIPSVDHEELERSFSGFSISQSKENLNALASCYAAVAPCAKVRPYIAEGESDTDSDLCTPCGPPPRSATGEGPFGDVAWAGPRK
KCNQ2 block – rat KCNQ2 potassium channel inhibitors, primary screen, cell-based, CHO-K1, FluxOR thallium flux, B-score. Potassium voltage-gated channel subfamily KQT member 2 (Rattus norvegicus), O88943. 20 min; hits give low values. B-score at 10 µM. 310,000 compounds, 1.1% hits;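 active = fluorescence ratio B-score at most minus 3 library SDs, with starting brightness B-score within 2 library SDs, cut at about -5.5 in these data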
An asterisk follows results filed as active; i = inactive; x = not tested or not shown. Hits are enriched below; roughly 1.6% of the tested compounds scored in any of these assays.

SMILES	KCNQ2 enhance	KCNQ2 block
CC(Oc1ccc(F)cc1)C(=O)Nc1cc(S(=O)(=O)N2CCOCC2)ccc1N1CCCCC1 (centres undefined)	-8.1	-8.1*
CC(C)N(C(=O)CSc1nc2ccccc2n1Cc1ccccc1)C(C)C	x	i
CCN(CC)C(=O)c1sc2nc(-c3cccs3)cc(-c3cccs3)c2c1N	x	i
CCN(CC(=O)NCc1cccs1)C(=O)/C=C/c1cccc(Cl)c1Cl	x	i
COc1cc2c(cc1OC)C(c1ccc(-c3ccccc3Cl)o1)=NCC2	-8.3	-8.3*
COc1ccc(C)cc1NC(=O)CCCNC(=O)Cn1cnc2sc(C)c(C)c2c1=O	x	i
COc1ccccc1N1CCN(C(=O)CSc2nc(-c3ccccc3)cc(=O)[nH]2)CC1	x	i
CC(C)(C)NC(=O)C(=O)NN=C1CCCCCCCCCCC1	1	i
Cn1nnnc1SCC(=O)N1CCCc2ccccc21	0.15	i
CC(C)(C)c1ccc(S(=O)(=O)N2CCC(NC(=O)c3ccco3)CC2)cc1	1.8	i
COc1ccc(OC)c(-c2nc(C(=O)NCC3CCCO3)cc3c2[nH]c2ccccc23)c1 (centres undefined)	x	i
CN(C)S(=O)(=O)c1ccc(N2CCCC2)c(C(=O)Nc2ccc(C(N)=O)cc2)c1	x	i
COc1ccc(C(=O)Nc2ccccc2-c2ccccc2)cc1Cl	-6.2	-6.2*
CC(=O)N(CCC1(c2ccc(C)cc2)CCOC(C(C)C)C1)Cc1ccco1 (centres undefined)	-6	-6*
CN(C)CCNc1ncnc2c1sc1nc(-c3ccccc3)c3c(c12)CCCC3	-7.8	-7.8*
CC1CCN(C(=O)c2ccccc2SCC(=O)NCC2CCCCC2)CC1	-6	-6*
CCOC(=O)C1CCCN(C(=O)c2cc(Nc3ccc(OC)c(OC)c3)nc3ccccc23)C1 (centres undefined)	x	i
CC(C(=O)N1CCCCC1)n1ncn2cccc2c1=O (centres undefined)	0.51	i
CN(C)c1ccc(/C=C(\C#N)C(=O)c2ccccc2)cc1	1.3	i
Cc1ccc(S(=O)(=O)N2CCCC2C(=O)NCc2ccccc2Cl)cc1 (centres undefined)	-6.6	-6.6*
Oc1ccccc1CN1CCC(C(O)(c2ccccc2)c2ccccc2)CC1	x	i
O=C(NCc1ccccc1Cl)c1cnccc1C(F)(F)F	7.4*	i
O=C(CCN1CCN(C(=O)c2ccccc2)CC1)c1ccc(Br)cc1	-9	-9*
CCCc1cc(C(=O)N2CCCN(C)CC2)cs1	1.6	i
Cc1ccccc1OCc1nnc(SCC(=O)O)n1-c1ccccc1	0.78	i
SMILES	KCNQ2 enhance	KCNQ2 block
O=[N+]([O-])c1cc(S(=O)(=O)Nc2cccc(Cl)c2)ccc1N/N=C/c1ccc(N2CCOCC2)cc1	x	i
CCOc1ccccc1CNCc1ccc(C(=O)O)cc1	x	i
Cc1onc(-c2ccccc2)c1C(=O)Nc1ccc(Br)cc1Cl	x	i
O=c1c2nnn(-c3ccc(Br)cc3)c2ncn1Cc1ccccn1	x	i
COc1ccc(CN2CCC(Cc3ccccc3)CC2)cc1OC	0.03	i
c1ccc(C[n+]2c(-c3ccccc3)csc2Nc2ccccc2)cc1	x	i
COc1ccc(C(CC(=O)c2ccccc2)C2CCCCC2=O)cc1 (centres undefined)	-5.8	-5.8*
CC1CN(C(=O)COC(=O)c2ccc(Cl)nc2)CC(C)O1 (centres undefined)	0.25	i
CC(=O)c1cccc(NC(=S)NC2CCCCCCC2)c1	0.58	i
Cc1cccc(N=Cc2cc(Br)cc(Cl)c2O)c1	9.3*	i
COc1ccc(Cl)cc1NC(=O)CN(C1CCCCC1)S(C)(=O)=O	-5.9	-5.9*
CCOc1c(Cl)cc(/C=N/NC(N)=S)cc1OC	x	i
N#CCCN/N=C(/Cc1nc2ccccc2[nH]1)c1ccc(Cl)cc1	-10	-10*
CC(NC(=O)c1cccc(S(=O)(=O)N2CCN(C)CC2)c1)c1ccc(Cl)cc1Cl (centres undefined)	4.1	i
C#CCOCCOCCOCCNc1nc(N2CCN(C(=O)[C@H](CCC(=O)O)n3cc(C(N)[C@H](C)CC)nn3)CC2)nc(N2CCN(C(=O)[C@H](CCC(=O)O)n3cc(C(N)[C@H](C)CC)nn3)CC2)n1 (some centres undefined)	0.42	i
Cc1ccc(NC(=O)NCc2cccn2C)cc1C	0.54	i
Cc1cc(C)n(-c2nc3ccccc3nc2N2CCC(C)CC2)n1	-6.8	-6.8*
CCOC(=O)/C(C#N)=C/c1cc2ccccc2nc1N1CCCCC1	-6.5	-6.5*
COC(=O)[C@@]12CCCN1[C@H](c1ccc(-c3cccc(Cl)c3)cc1)[C@H]1C(=O)N(C)C(=O)[C@H]12	x	i
CCOc1cccc(/C=N/Nc2nc(N3CCCC3)nc(N3CCCC3)n2)c1O	1.3	i
COCCN(C(=S)Nc1cc(C)cc(C)c1)C(C)c1cccs1 (centres undefined)	8*	i
